Shown are actives, neighbours in structure and some others; about 5% of the full set was active somewhere.
VACV Venus inh – qHTS for Stage-Specific Inhibitors of Vaccinia Orthopoxvirus: Venus Reporter Primary qHTS | 0.46% of 330,000 active | Potency, µM (top dose mostly 36.5 µM), without a hit: at the highest dose activity change, negative = inhibition, actives largely listed as inhibitors | Vaccinia virus Venus reporter expression, fluorescence; calls by dose curve; tested in A549 cells; note: potency is the fitted concentration of half-maximal effect; nearly all actives have a fitted effect of over 30% in size
LmPK inh – qHTS Assay for Inhibitors of Leishmania Mexicana Pyruvate Kinase (LmPK); Q27686; purified LmPK, Kinase-Glo ATP luminescence, 1 h; Potency, µM (top dose mostly 57.5 µM), inactives show at the top dose activity change, negative = inhibition, actives largely listed as inhibitors; 0.37% of 290,000 active; AID 1721, 2009; note: potency is the fitted concentration of half-maximal effect
Target sequence (Q27686 whole entry, looked up): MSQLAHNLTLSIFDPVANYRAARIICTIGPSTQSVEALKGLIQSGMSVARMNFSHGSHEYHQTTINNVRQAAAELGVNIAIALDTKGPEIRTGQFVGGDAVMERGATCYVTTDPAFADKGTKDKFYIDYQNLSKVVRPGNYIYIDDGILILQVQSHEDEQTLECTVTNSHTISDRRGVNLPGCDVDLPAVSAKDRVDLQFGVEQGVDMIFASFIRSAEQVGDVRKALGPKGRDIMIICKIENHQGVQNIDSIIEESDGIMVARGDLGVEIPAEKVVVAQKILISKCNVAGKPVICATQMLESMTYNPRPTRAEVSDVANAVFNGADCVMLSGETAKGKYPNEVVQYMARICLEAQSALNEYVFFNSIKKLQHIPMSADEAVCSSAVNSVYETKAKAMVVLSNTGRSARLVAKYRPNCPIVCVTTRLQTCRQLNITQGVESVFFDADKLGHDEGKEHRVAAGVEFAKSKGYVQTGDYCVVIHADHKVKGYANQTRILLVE
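In 50 mM imidazole pH 7.2 with 7 mM MgCl2, LmPK (0.1 nM) turned over PEP (0.5 mM) and ADP (0.1 mM) for 1 h at room temperature. Luciferase read-out of ATP.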
VACV mCherry inh – qHTS for Stage-Specific Inhibitors of Vaccinia Orthopoxvirus: mCherry Reporter Primary qHTS; Potency, µM (highest dose often 36.5 µM), inactives show at the top dose activity change, negative = inhibition, most hits filed as inhibitors; 0.63% of 310,000 active; Vaccinia virus mCherry reporter infection, fluorescence; AID 720579, 2013; calls by dose curve; tested in A549 cells; note: potency is the fitted concentration of half-maximal effect; nearly all actives have a fitted effect of over 35% in size
HCMV inh – qHTS Assay for inhibitors of the human cytomegalovirus (HCMV) | HFF cells, HCMV-luciferase reporter, 72 h; hits give low values | activity change, negative = inhibition, % at 57.5 µM | 4.5% of 410,000 active; in the data active = activity change below about -60%; inconclusive = no clear call, values can overlap the other calls; inactive = above about -39%
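Human foreskin fibroblasts infected with luciferase-reporter HCMV at MOI 1 PFU/cell, compounds at two doses. Luciferase measured 72 h post infection; normalized to buffer-only basal and Salinomycin (10uM) controls.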
Tb PYK inh – qHTS of Trypanosoma Brucei Inhibitors; AID 624173, 2012; TbPYK enzyme, Kinase-Glo Plus ATP luminescence, 45 min; 0.12% of 410,000 active; Potency, µM (doses to about 76.8 µM), for inactives: at the top dose activity, negative = inhibition, most hits filed as inhibitors; pyruvate kinase (Trypanosoma brucei), Q57TT1; note: potency is the fitted concentration of half-maximal effect; nearly all actives have a fitted effect of over 50% in size
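ADP (130 uM final) triggers the TbPYK reaction after compound addition; incubation is 45 min at room temperature. Kinase-Glo Plus is then added and luminescence imaged. Normalized data are fitted to concentration-effect curves.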
* = called active by the depositor; i = inactive; ? = inconclusive; . = not tested or not shown; [ ] = remark or other dose. Unless noted, calls come from the whole dose curve; as a rule, active = well fitted curve in the direction sought with a large enough effect; inconclusive = small, poorly fitted or top-dose-only effect, or another doubt; inactive = no such curve, though single readings can be large; an effect the other way counts as inactive or inconclusive. % is set by controls: 0 for no effect and ±100 for the full control effect.

SMILES	VACV Venus inh	LmPK inh	VACV mCherry inh	HCMV inh	Tb PYK inh
Cc1nc2ccccc2n1C(c1cccnc1)c1nc2ccccc2[nH]1 (stereo not given)	10%	.	?	-79*	.
CCCCN(C)S(=O)(=O)c1ccc(C(=O)N=c2sc3cc(NC(C)=O)ccc3n2C)cc1	-17%	0%	-10%	-19	0%
CNc1ncnc(NC)c1[N+](=O)[O-]	0%	.	-14%	-3	2%
c1csc(-c2ccc(N3CCOCC3)nn2)c1	.	?	.	-9	-26%
COc1ccc(N2CCN(C(=O)c3oc4ccccc4c3NC(=O)c3ccccc3OC)CC2)cc1	-14%	.	-24%	-20	-2%
CC1(C)Cc2c(c(N3CCOCC3)nc3sc4c(NN)ncnc4c23)CS1	.	0%	.	-88*	1%
CC(Sc1nc(N)cc(=O)[nH]1)C(=O)Nc1sc2c(c1C#N)CCCC2 (stereo not given)	-16%	-11%	-26%	-66*	3%
COc1cccc(/C=N/NC(=O)CNC(=O)COc2ccccc2)c1O	.	7%	.	11	0%
C/C(=C\c1cccs1)C(=O)c1c(C)cc(C)[nH]c1=O	1%	1%	-13%	-12	6%
O=C(CCC(=O)Nc1ccc(Cl)cc1Cl)N/N=C/c1ccc([N+](=O)[O-])o1	?	5%	?	-77*	-4%
CSCCC(NC(=O)OCc1ccccc1)C(=O)NCc1cccnc1 (stereo not given)	.	-2%	.	-12	10%
COc1cc(/C=C2\SC(=S)N(CC(=O)Nc3cccnc3)C2=O)cc(OC)c1OC	9%	5%	-3%	-12	-10%
Cc1nn2c3c(cnc2c1-c1ccc(Cl)cc1)C(=O)CC(c1ccco1)C3 (stereo not given)	.	0%	.	1	6%
CC(C)C(NC(=O)C(CC(=O)O)NC(=O)C(CCCCN)NC(=O)C(N)CCCN=C(N)N)C(=O)NC(Cc1ccc(O)cc1)C(=O)O (stereo not given)	.	.	.	.	-2%
CCN(CC)CCCNC(=O)c1oc2ccc(S(=O)(=O)N3CC(C)CC(C)C3)cc2c1C (stereo not given)	-27%	-2%	?	-98*	3%
O=C(Nc1nc(-c2ccc(F)cc2)cs1)C1CCN(C(=O)c2ccc(F)cc2)CC1	?	.	?	-80*	-4%
Cc1nc(CC(=O)Nc2nc(-c3ccccc3)cs2)cs1	-8%	-6%	i	-73*	-3%
CCCc1cc(N2CCCC2)n2nc(C)c(-c3ccccc3)c2n1	.	-4%	.	?	0%
Oc1cc(-c2nc3ccccc3s2)cc2c1OCCN(Cc1cccn1-c1ccc(Cl)cn1)C2	-1%	.	-7%	.	.
Cc1ccc(N=C/C(C(=O)C(F)(F)F)=C(\O)c2cccs2)cc1	?	0%	-15%	63	-4%
S=c1nc(-c2ccccc2)oc2c1CCCC2	-6%	-6%	-12%	73	-8%
O=C(Nc1ccc(Oc2ccccc2)cc1)C1CCN(S(=O)(=O)c2ccccc2)CC1	?	.	?	-82*	-5%
Cc1ccc(Cn2ncn3c(cc4ccccc43)c2=O)cc1	-20%	1%	.	33	1%
O=C(C[n+]1ccccc1)N1c2ccccc2Sc2ccccc21	8%	6%	4%	-75*	-2%
COC(=O)c1sccc1NC(=O)c1c(-c2ccccc2)noc1C	8%	-1%	-7%	6	1%
SMILES	VACV Venus inh	LmPK inh	VACV mCherry inh	HCMV inh	Tb PYK inh
CNC(=O)COC(=O)c1ccccc1NC(=O)c1ccco1	8%	7%	-1%	-101*	0%
c1ccc(CSc2ncnc3ccccc23)cc1	-12%	3%	i	-31	17%
O=C(/C=C/c1ccc(Br)cc1)c1ccc(NC(=O)c2ccco2)cc1	?	0%	?	-29	1%
Cc1ccc2onc(CC(=O)O)c2c1	-8%	-1%	-10%	13	-5%
Cc1[nH]c2ccccc2c1/C=C/c1cc[n+](C)cc1	27%	-5%	-22%	-69*	-4%
Cc1ccc(C(=O)C[n+]2cccc3cc(C)ccc32)cc1	-7%	0%[11.5 µM]	-3%	-32	3%
CCOC(=O)Nc1ccc2c(c1)N(C(=O)CCN(CC)CC)c1ccccc1S2=O (stereo not given)	?	1%	10µM*	51	6%
Cc1nc(N)ncc1CCC1OCCO1	-8%	.	-18%	-21	1%
COc1cc2c(NC3CCN(C)CC3)nc(N3CCCN(C)CC3)nc2cc1OCCCCCN	?	.	-23%	.	.
CSc1nsc(NC(=O)CCNC(=O)c2ccc([N+](=O)[O-])cc2)n1	-6%	-5%	-17%	27	3%
O=c1[nH]c(=O)n(Cc2ccccc2Cl)c(O)c1/C=C1/C=CC=N1	38%	1%	i	-89*	-9%
O=C(CN1C(=O)C2(SCC(=O)N2c2cccc(F)c2)c2ccccc21)NCCc1ccccc1 (stereo not given)	-9%	.	-8%	-107*	4%
COc1ccccc1OCC(=O)NNC(=O)C1CCN(c2ncnc3sc(C)c(C)c23)CC1	.	.	.	-29	0%
S=c1[nH]nc(Cc2ccc(Br)cc2)n1/N=C/c1ccc(Cl)cc1	3%	5%	-11%	-67*	-26%
N=c1nc2n(cc1F)C1OC(CO)C(O)C1O2 (stereo not given)	?	.	5.6µM*	-99*	3%
Cc1cccc(-c2nnc(SCc3nc4ccccc4[nH]3)n2Cc2ccco2)c1	?	7%	-9%[1.46 µM]	-61*	?
COc1ccc(/C=C2\SC(=O)N(CCCC(=O)Nc3ccc(C(=O)O)cc3)C2=O)cc1	-15%	.	-29%	-101*	6%
C=CCNC(=O)C12CCC(C)(C(=O)[C@H]1Br)C2(C)C (stereo not given in full)	-5%	-2%	-1%	-2	4%
COc1ccc(CCNC(=O)c2cc(-c3ccc(C)cc3)nc3n[nH]c(-c4ccc(F)cc4)c23)cc1OC	-23%	.	-18%	-21	-5%
CC(=O)NC(c1cc(F)c2cccnc2c1O)C1CC1 (stereo not given)	.	.	.	27	-3%
NC(=O)COC(=O)c1ccc(-c2ccccc2)cc1	-4%	-5%	i	-62*	-9%
COc1ccc(CN(C(=O)CSc2nnc(-c3c[nH]c4ccccc34)o2)c2ccc(F)cc2)cc1OC	10µM*	5%	10µM*	-70*	4%
CC[n+]1c(/C=C/N(C)c2ccccc2)oc2ccc(Cl)cc21	-12%	5%	-10%	?	-10%
O=P(CCCCCCCCCP(=O)(c1ccccc1)c1ccccc1)(c1ccccc1)c1ccccc1	16µM*	6%	?	-35	3%
O=C(O)c1ccccc1NC(c1ccccc1)c1ccc2cccnc2c1O (stereo not given)	?	.	8.9µM*	-31	151%
CN(CC(=O)Nc1ccc(Cl)cc1F)C1CCS(=O)(=O)C1 (stereo not given)	.	.	.	-100*	14%
